# From the supplement of paper PMC4466140
# B1: unnamed (peptide)
# chain: NLDRSKISLPDFDDE
# B2: unnamed (peptide)
# chain: VDFTLPPPPPPPGLD
# Biological target: CaNbp2
# Experiment: SPOT peptide array binding signal intensity (averaged, normalized) (arbitrary units (background-subtracted, floor 0; scale differs between SH3 domains)); higher = stronger binding of the SH3 domain to the peptide
# How it was run: (§1)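 GST-fused SH3 domains, from four yeast species, were produced in E. coli BL21(DE3) and captured on glutathione Sepharose. Membranes of cellulose carrying synthetic 15-mer peptides, in which cysteines had been replaced by serines, were exposed to each domain at 10 μg/ml overnight at 4°C in TBS-based blocking buffer. After anti-GST antibody, an HRP anti-mouse secondary and luminol, spots were imaged and quantified using Genespotter. Binding signal is normalized and background-subtracted spot intensity, averaged over replicates, in arbitrary units that differ between domains.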
row,Binder,SPOT peptide array binding signal intensity
1,B1,193
2,B2,≤ 0

# Biological target: CaRvs167
# Experiment: as above
# How it was run: as §1
row,Binder,SPOT peptide array binding signal intensity
1,B1,1.33
2,B2,1

# Biological target: CaRvs167-3
# Experiment: as above
# How it was run: as §1
row,Binder,SPOT peptide array binding signal intensity
1,B1,1.25
2,B2,0.25

# Biological target: CaSho1
# Experiment: as above
# How it was run: as §1
row,Binder,SPOT peptide array binding signal intensity
1,B1,74.5
2,B2,≤ 0

# Biological target: CaSla1-D1-D2
# Experiment: as above
# How it was run: as §1
row,Binder,SPOT peptide array binding signal intensity
1,B1,≤ 0
2,B2,≤ 0

# Biological target: CaSla1-D3
# Experiment: as above
# How it was run: as §1
row,Binder,SPOT peptide array binding signal intensity
1,B1,≤ 0
2,B2,≤ 0

# Biological target: ScAbp1
# Experiment: as above
# How it was run: as §1
row,Binder,SPOT peptide array binding signal intensity
1,B1,11
2,B2,≤ 0

# Biological target: ScBbc1
# Experiment: as above
# How it was run: as §1
row,Binder,SPOT peptide array binding signal intensity
1,B1,1.5
2,B2,≤ 0

# Biological target: ScBem1-D1
# Experiment: as above
# How it was run: as §1
row,Binder,SPOT peptide array binding signal intensity
1,B1,1
2,B2,≤ 0

# Biological target: ScBzz1-D1
# Experiment: as above
# How it was run: as §1
row,Binder,SPOT peptide array binding signal intensity
1,B1,39.5
2,B2,6

# Biological target: ScBzz1-D2
# Experiment: as above
# How it was run: as §1
row,Binder,SPOT peptide array binding signal intensity
1,B1,18
2,B2,≤ 0

# Biological target: ScCyk3
# Experiment: as above
# How it was run: as §1
row,Binder,SPOT peptide array binding signal intensity
1,B1,16
2,B2,1

# Biological target: ScFus1
# Experiment: as above
# How it was run: as §1
row,Binder,SPOT peptide array binding signal intensity
1,B1,34
2,B2,≤ 0

# Biological target: ScHof1
# Experiment: as above
# How it was run: as §1
row,Binder,SPOT peptide array binding signal intensity
1,B1,2
2,B2,17.8

# Biological target: ScHse1
# Experiment: as above
# How it was run: as §1
row,Binder,SPOT peptide array binding signal intensity
1,B1,1260
2,B2,≤ 0

# Biological target: ScLsb1
# Experiment: as above
# How it was run: as §1
row,Binder,SPOT peptide array binding signal intensity
1,B1,≤ 0
2,B2,≤ 0

# Biological target: ScLsb2
# Experiment: as above
# How it was run: as §1
row,Binder,SPOT peptide array binding signal intensity
1,B1,≤ 0
2,B2,1.5

# Biological target: ScLsb3
# Experiment: as above
# How it was run: as §1
row,Binder,SPOT peptide array binding signal intensity
1,B1,≤ 0
2,B2,≤ 0

# Biological target: ScLsb4
# Experiment: as above
# How it was run: as §1
row,Binder,SPOT peptide array binding signal intensity
1,B1,3
2,B2,≤ 0

# Biological target: ScMyo3
# Experiment: as above
# How it was run: as §1
row,Binder,SPOT peptide array binding signal intensity
1,B1,3.5
2,B2,1810

# Biological target: ScMyo5
# Experiment: as above
# How it was run: as §1
row,Binder,SPOT peptide array binding signal intensity
1,B1,4
2,B2,1800

# Biological target: ScNbp2
# Experiment: as above
# How it was run: as §1
row,Binder,SPOT peptide array binding signal intensity
1,B1,28
2,B2,≤ 0

# Biological target: ScPex13
# Experiment: as above
# How it was run: as §1
row,Binder,SPOT peptide array binding signal intensity
1,B1,≤ 0
2,B2,4.75

# Biological target: ScRvs167
# Experiment: as above
# How it was run: as §1
row,Binder,SPOT peptide array binding signal intensity
1,B1,0.167
2,B2,2.33

# Biological target: ScSho1
# Experiment: as above
# How it was run: as §1
row,Binder,SPOT peptide array binding signal intensity
1,B1,87.5
2,B2,≤ 0

# Biological target: ScSla1-D1-D2
# Experiment: as above
# How it was run: as §1
row,Binder,SPOT peptide array binding signal intensity
1,B1,≤ 0
2,B2,≤ 0

# Biological target: ScSla1-D3
# Experiment: as above
# How it was run: as §1
row,Binder,SPOT peptide array binding signal intensity
1,B1,1
2,B2,≤ 0

# Biological target: SpAbp1-D1
# Experiment: as above
# How it was run: as §1
row,Binder,SPOT peptide array binding signal intensity
1,B1,11
2,B2,≤ 0

# Biological target: SpBbc1
# Experiment: as above
# How it was run: as §1
row,Binder,SPOT peptide array binding signal intensity
1,B1,≤ 0
2,B2,0.5

# Biological target: SpBzz1-D1
# Experiment: as above
# How it was run: as §1
row,Binder,SPOT peptide array binding signal intensity
1,B1,14.5
2,B2,1630

# Biological target: SpBzz1-D2
# Experiment: as above
# How it was run: as §1
row,Binder,SPOT peptide array binding signal intensity
1,B1,≤ 0
2,B2,7

# Biological target: SpCyk3
# Experiment: as above
# How it was run: as §1
row,Binder,SPOT peptide array binding signal intensity
1,B1,≤ 0
2,B2,1

# Biological target: SpHof1
# Experiment: as above
# How it was run: as §1
row,Binder,SPOT peptide array binding signal intensity
1,B1,11.5
2,B2,≤ 0

# Biological target: SpHof1-2
# Experiment: as above
# How it was run: as §1
row,Binder,SPOT peptide array binding signal intensity
1,B1,4
2,B2,0.75

# Biological target: SpHof1-3
# Experiment: as above
# How it was run: as §1
row,Binder,SPOT peptide array binding signal intensity
1,B1,70
2,B2,1.75

# Biological target: SpHse1
# Experiment: as above
# How it was run: as §1
row,Binder,SPOT peptide array binding signal intensity
1,B1,983
2,B2,11

# Biological target: SpLsb1
# Experiment: as above
# How it was run: as §1
row,Binder,SPOT peptide array binding signal intensity
1,B1,≤ 0
2,B2,0.5

# Biological target: SpLsb4
# Experiment: as above
# How it was run: as §1
row,Binder,SPOT peptide array binding signal intensity
1,B1,≤ 0
2,B2,≤ 0

# Biological target: SpMyo1
# Experiment: as above
# How it was run: as §1
row,Binder,SPOT peptide array binding signal intensity
1,B1,9
2,B2,1110

# Biological target: SpNbp2
# Experiment: as above
# How it was run: as §1
row,Binder,SPOT peptide array binding signal intensity
1,B1,16
2,B2,≤ 0

# Biological target: SpPex13
# Experiment: as above
# How it was run: as §1
row,Binder,SPOT peptide array binding signal intensity
1,B1,≤ 0
2,B2,≤ 0

# Biological target: SpRvs167
# Experiment: as above
# How it was run: as §1
row,Binder,SPOT peptide array binding signal intensity
1,B1,0.5
2,B2,1

# Biological target: SpSla1-D1-D2
# Experiment: as above
# How it was run: as §1
row,Binder,SPOT peptide array binding signal intensity
1,B1,≤ 0
2,B2,≤ 0

# Biological target: SpSla1-D3
# Experiment: as above
# How it was run: as §1
row,Binder,SPOT peptide array binding signal intensity
1,B1,≤ 0
2,B2,≤ 0

# Biological target: AgAbp1
# Experiment: as above
# How it was run: as §1
row,Binder,SPOT peptide array binding signal intensity
1,B2,4

# Biological target: AgBbc1
# Experiment: as above
# How it was run: as §1
row,Binder,SPOT peptide array binding signal intensity
1,B2,≤ 0

# Biological target: AgBem1-D1
# Experiment: as above
# How it was run: as §1
row,Binder,SPOT peptide array binding signal intensity
1,B2,≤ 0

# Biological target: AgBzz1-D1
# Experiment: as above
# How it was run: as §1
row,Binder,SPOT peptide array binding signal intensity
1,B2,≤ 0

# Biological target: AgBzz1-D2
# Experiment: as above
# How it was run: as §1
row,Binder,SPOT peptide array binding signal intensity
1,B2,≤ 0

# Biological target: AgCyk3
# Experiment: as above
# How it was run: as §1
row,Binder,SPOT peptide array binding signal intensity
1,B2,≤ 0

# Biological target: AgFus1
# Experiment: as above
# How it was run: as §1
row,Binder,SPOT peptide array binding signal intensity
1,B2,≤ 0

# Biological target: AgHof1
# Experiment: as above
# How it was run: as §1
row,Binder,SPOT peptide array binding signal intensity
1,B2,27.8

# Biological target: AgHse1
# Experiment: as above
# How it was run: as §1
row,Binder,SPOT peptide array binding signal intensity
1,B2,32

# Biological target: AgLsb1
# Experiment: as above
# How it was run: as §1
row,Binder,SPOT peptide array binding signal intensity
1,B2,1.5

# Biological target: AgLsb4
# Experiment: as above
# How it was run: as §1
row,Binder,SPOT peptide array binding signal intensity
1,B2,≤ 0

# Biological target: AgMyo5
# Experiment: as above
# How it was run: as §1
row,Binder,SPOT peptide array binding signal intensity
1,B2,1660

# Biological target: AgNbp2
# Experiment: as above
# How it was run: as §1
row,Binder,SPOT peptide array binding signal intensity
1,B2,≤ 0

# Biological target: AgRvs167
# Experiment: as above
# How it was run: as §1
row,Binder,SPOT peptide array binding signal intensity
1,B2,1.67

# Biological target: AgSho1
# Experiment: as above
# How it was run: as §1
row,Binder,SPOT peptide array binding signal intensity
1,B2,≤ 0

# Biological target: AgSla1-D1-D2
# Experiment: as above
# How it was run: as §1
row,Binder,SPOT peptide array binding signal intensity
1,B2,2

# Biological target: AgSla1-D3
# Experiment: as above
# How it was run: as §1
row,Binder,SPOT peptide array binding signal intensity
1,B2,0.5

# Biological target: CaAbp1-D1
# Experiment: as above
# How it was run: as §1
row,Binder,SPOT peptide array binding signal intensity
1,B2,≤ 0

# Biological target: CaAbp1-D2
# Experiment: as above
# How it was run: as §1
row,Binder,SPOT peptide array binding signal intensity
1,B2,9

# Biological target: CaBbc1
# Experiment: as above
# How it was run: as §1
row,Binder,SPOT peptide array binding signal intensity
1,B2,≤ 0

# Biological target: CaBem1-D1
# Experiment: as above
# How it was run: as §1
row,Binder,SPOT peptide array binding signal intensity
1,B2,≤ 0

# Biological target: CaBzz1-D1
# Experiment: as above
# How it was run: as §1
row,Binder,SPOT peptide array binding signal intensity
1,B2,230

# Biological target: CaBzz1-D2
# Experiment: as above
# How it was run: as §1
row,Binder,SPOT peptide array binding signal intensity
1,B2,≤ 0

# Biological target: CaCyk3
# Experiment: as above
# How it was run: as §1
row,Binder,SPOT peptide array binding signal intensity
1,B2,≤ 0

# Biological target: CaFus1
# Experiment: as above
# How it was run: as §1
row,Binder,SPOT peptide array binding signal intensity
1,B2,≤ 0

# Biological target: CaHof1
# Experiment: as above
# How it was run: as §1
row,Binder,SPOT peptide array binding signal intensity
1,B2,0.5

# Biological target: CaHse1
# Experiment: as above
# How it was run: as §1
row,Binder,SPOT peptide array binding signal intensity
1,B2,≤ 0

# Biological target: CaLsb1
# Experiment: as above
# How it was run: as §1
row,Binder,SPOT peptide array binding signal intensity
1,B2,≤ 0

# Biological target: CaLsb4
# Experiment: as above
# How it was run: as §1
row,Binder,SPOT peptide array binding signal intensity
1,B2,≤ 0

# Biological target: CaMyo5
# Experiment: as above
# How it was run: as §1
row,Binder,SPOT peptide array binding signal intensity
1,B2,29
